This is a sample that favours compounds with a hit; in the whole collection about 17% have one here.
TDP1 inh: TDP1 (human) enzyme inhibition | Q9NUW8 | hit rate 0.28% among 350,000 | AID 485290 | Potency, µM (titrated, usually from 130 µM), without a hit: at the highest dose activity change, negative = inhibition, most hits filed as inhibitors | recombinant TDP1, AlphaScreen DNA substrate cleavage; note: % is set by controls: 0 for no effect and ±100 for the full control effect; nearly all actives have a fitted effect of over 40% in size
Target sequence (Q9NUW8 whole entry, looked up): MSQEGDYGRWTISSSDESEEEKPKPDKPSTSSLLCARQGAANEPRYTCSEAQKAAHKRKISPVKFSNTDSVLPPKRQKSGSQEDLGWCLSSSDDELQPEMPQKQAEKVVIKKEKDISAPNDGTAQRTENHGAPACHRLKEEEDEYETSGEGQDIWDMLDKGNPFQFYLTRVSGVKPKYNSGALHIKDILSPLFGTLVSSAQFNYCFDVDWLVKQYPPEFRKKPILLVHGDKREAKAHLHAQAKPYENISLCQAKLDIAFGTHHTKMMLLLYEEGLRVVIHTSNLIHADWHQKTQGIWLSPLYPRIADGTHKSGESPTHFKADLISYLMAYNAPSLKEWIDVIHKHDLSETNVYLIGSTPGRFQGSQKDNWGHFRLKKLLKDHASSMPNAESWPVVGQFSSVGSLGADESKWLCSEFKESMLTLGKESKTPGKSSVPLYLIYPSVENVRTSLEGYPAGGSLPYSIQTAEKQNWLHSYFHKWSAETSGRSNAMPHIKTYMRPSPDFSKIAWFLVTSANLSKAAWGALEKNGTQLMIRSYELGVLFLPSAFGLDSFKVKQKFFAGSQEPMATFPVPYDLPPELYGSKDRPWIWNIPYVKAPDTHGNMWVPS
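E. coli-derived human Tdp1, 1 nM final. Cpd preinc 15 min RT; substrate 15 nM final, 5 min RT; AS bead mix 10 ug/ml final, 10 min RT. Signal loss = tyrosine-FITC cleavage. No-enzyme wells = max signal.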
DT40 TDP1 no CPT: qHTS for Inhibitors of human tyrosyl-DNA phosphodiesterase 1 (TDP1): qHTS in cells in absence of CPT. DT40 Tdp1-/- hTDP1 cells, no CPT, ATP luminescence, 48 h. Potency, µM (top dose mostly 46.2 µM), inactives show at the highest dose activity change, negative = growth inhibition, hits mostly inhibitors. hit rate 15% among 420,000; note: % is set by controls: 0 for no effect and ±100 for the full control effect; nearly all actives have a fitted effect of over 55% in size
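Stably hTDP1-transfected Tdp1-null chicken DT40 cells were treated with library compounds minus camptothecin and grown for at least 48 hr at 37 °C, after which cellular ATP was quantified by luminescence.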
ClpP mod: qHTS Assay for Activators of ClpP; ATP-dependent Clp protease proteolytic subunit (Bacillus subtilis (strain 168)), P80244; purified B. subtilis ClpP, FRET peptide cleavage, 20 min; Potency, µM (top dose mostly 57.5 µM), inactives show at the highest dose activity change, negative = active; hit rate 1.9% among 340,000; AID 651965, 2013; active = well fitted falling curve with a large enough effect; inconclusive = small, poorly fitted or top-dose-only effect; inactive = no such curve, though single readings can be large or run the other way; note: the source files actives as falling curves though it sought activators and does not explain the sign; nearly all actives have a fitted effect of over 65% in size
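Buffer: 100 mM Tris/HCl pH8, 100 mM KCl, 0.05% low protease BSA, 2.5% glycerol, 0.01% Tween-20. ClpP 10 microg/mL final; 20 min RT; delta FRET normalized to ADEP and DMSO controls.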
DT40 TDP1 CPT: DT40-hTDP1 cell growth loss with CPT. Potency, µM (titrated, usually from 46.2 µM), for the others: top-dose activity change, negative = growth inhibition, actives largely listed as inhibitors. chicken DT40 Tdp1-/-;hTDP1 cells + 20 nM CPT, ATP luminescence, 48 h. hit rate 12% among 420,000. AID 686979; note: % is set by controls: 0 for no effect and ±100 for the full control effect; nearly all actives have a fitted effect of over 55% in size
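Chicken DT40 Tdp1-/- cells stably complemented with human TDP1 were seeded at 400 cells/well in medium containing 20 nM camptothecin, exposed to pin-transferred compounds, and grown at 37 °C for at least 48 hr. Viability was read as ATP luminescence.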
* hit, by the source's call; u = inconclusive; x = not tested or not shown; ! = not active in a repeat; [ ] = another dose, or the depositor's remark. Unless noted, calls come from the whole dose curve; as a rule, active = well fitted curve in the direction sought with a large enough effect; inconclusive = small, poorly fitted or top-dose-only effect, or another doubt; inactive = no such curve, though single readings can be large; an effect the other way counts as inactive or inconclusive. Potency is the fitted concentration of half-maximal effect.

SMILES	TDP1 inh	DT40 TDP1 no CPT	ClpP mod	DT40 TDP1 CPT
Cc1ccc(/C=N/NC(=O)c2cccs2)cc1[N+](=O)[O-]	3%	16µM*	-1%	12µM*
O=C(C[n+]1ccccc1Cl)c1ccc2c(c1)CCCC2	x	u	-8%	u
Cn1c(=O)n(C)c2cc(/C=N/NC(=S)NCc3ccccc3)ccc21	8%	26µM*	-15%	u
O=C(O)c1ccc(N2C(=O)CC(N3CCN(c4cccc(Cl)c4)CC3)C2=O)cc1 (stereo unspecified)	x	3.3µM*	0%	-27%
CN(Cc1ccccc1)C(=O)c1cccc(NC(=O)Cc2ccc(NC(=O)C3CCN(S(=O)(=O)c4cccc([N+](=O)[O-])c4)CC3)cc2)c1	x	-27%	0%	-26%
CC(=O)N1CCN(S(=O)(=O)c2cccc(C(=O)N(Cc3ccccc3)c3cccc(C)c3)c2)CC1	-7%[0.505 µM]	u	1%	u
NC1=NC[C@@H](Cc2ccc(O)cc2)N1CCc1cccc2ccccc12	5%	u	-1%	18µM*
CC1CC(C)CN(c2nc3c(c(=O)n(C)c(=O)n3C)n2CCSc2nc3ccccc3o2)C1 (stereo unspecified)	x	15µM*	0%	18µM*
COc1ccc(Cl)cc1N=C1NC(=O)CC(C(=O)Nc2ccccc2C(F)(F)F)S1 (stereo unspecified)	6%	x	1%	x
CCCSc1cc(NCCOC(=O)CCC)c([N+](=O)[O-])c2nonc12	6%	4.6µM*	1%	2.6µM*
CCOC(=O)CC1C(=O)NCCN1S(=O)(=O)c1ccc(NC(C)=O)cc1 (stereo unspecified)	1%	5%	-2%	-16%
COc1ccc(C(=O)/C=C/c2ccc(N3CCCCC3)c([N+](=O)[O-])c2)cc1	4%	u	-6%	u
O=C1/C(=C/c2ccncc2)SC(=S)N1N1CCOCC1	x	u	-1%	13µM*
COC(=O)C1=C(C(=O)OC)[C@@H]2Nc3ccccc3[C@@]23C[C@@H](C(=O)OC)N(S(=O)(=O)c2cccs2)C3=N1	11%[21 µM]	x	x	x
C=CCN1C(=O)S/C(=C/c2ccsc2)C1=O	3%	-24%	0%	u
Cc1nn(C)cc1/C=N/NC(=O)c1ccc2c(c1)OCO2	0%	-9%	-2%	-2%
CCN1CCc2c(sc(NC(=O)CSc3ccccc3)c2-c2nc3ccccc3s2)C1	0%	u	-3%	u
O=C1OC(c2ccc(O)cc2)(c2ccccc2O)c2ccccc21 (stereo unspecified)	x	-19%	-3%	9%
CC(C)(C)c1ccc(S(=O)(=O)Nc2ccc(C(O)(C(F)(F)F)C(F)(F)F)cc2)cc1	x	16µM*	0%	16µM*
CCOc1ccc(OCC)c(NC(=O)c2cc(CN3CCOCC3)on2)c1	5%	u	0%	-26%
O=C(OCC(=O)N(Cc1ccccc1)Cc1ccccc1)c1ccccc1NCCO	0%	u	x	u
Cn1c(=O)c2[nH]c(CN(Cc3ccccc3)Cc3ccccc3)nc2n(C)c1=O	4%	15µM*	0%	10µM*
Cc1ccccc1-n1c(SCC(=O)NC2CC2)nc2ccccc2c1=O	x	16µM*	0%	u
CC(=O)N1CCCC(C(=O)c2ccc3c4c(cccc24)CC3)C1 (stereo unspecified)	3%	23µM*	5%	-28%
CC(=O)NC(c1ccccc1)c1nc(-c2ccc(Cl)cc2)cs1 (stereo unspecified)	x	u	4%	u
SMILES	TDP1 inh	DT40 TDP1 no CPT	ClpP mod	DT40 TDP1 CPT
COc1ccc(Cl)cc1C(=O)Nc1cccnc1Cl	x	-13%	-5%	6%
CCOc1nc(-c2ccccc2)ccc1-c1noc(-c2cccs2)n1	3%	-19%	25µM*	4%
CCn1c2ccc(F)cc2c2nnc(SCCN3CCCCC3)nc21	0%	16µM*!	-4%	u
Cc1cc(N2CCC(C)CC2)nc2ccc(NC(=O)CCC(=O)N3CCN(c4ccccc4F)CC3)cc12	0%	15µM*	4%	18µM*
C[N+]1(CC(=O)c2ccc(I)cc2)CCCc2ccccc21 (stereo unspecified)	x	7.1µM*	-2%	7.9µM*
CC1CC(C)CN(S(=O)(=O)c2ccc3oc(=O)ccc3c2)C1 (stereo unspecified)	3%	-4%	0%	-23%
C=C1CC[C@H](O)C/C1=C/C=C1\CCC[C@]2(C)C([C@H](C)CCCC(C)(C)O)CC[C@@H]12 (stereo partly specified)	4%	0.021µM*!	x	0.046µM*!
Cc1ccc2c(c1)C(c1ccc(F)cc1)N(C(=O)c1ccc(S(=O)(=O)N3CCCCC3)cc1)CC(=O)N2 (stereo unspecified)	9%	u	-6%	18µM*
COc1cc2c(c3ccccc13)CCCC2=O	x	-7%	28µM*	-15%
Cc1ccc2nc(C3CCCN(C(=S)Nc4cccc(C)c4C)C3)[nH]c2c1 (stereo unspecified)	8%	18µM*	-1%	u
COc1ccc(CCN2CCC(CNC(=O)c3cnn(-c4cccc(Cl)c4)c3C3CCN(C(=O)OC(C)(C)C)CC3)CC2)cc1	2%	8.2µM*	-3%	8.2µM*
NC(=O)c1nsc(C(=O)N(c2ccccc2)C(C(=O)NCC2CCCO2)c2ccc(F)cc2)c1N (stereo unspecified)	1%	u	x	u
COc1cc2c(NC3CCN(C)CC3)nc(N3CCCN(C)CC3)nc2cc1OCCOCCN1CCCC1	x	1%	4%	-20%
O=C(C1CCCN(C2CC(=O)N(c3ccc(Cl)cc3)C2=O)C1)N1CCCC1 (stereo unspecified)	3%	-11%	1%	-16%
CC(C)C(c1nnnn1Cc1ccccc1)N(CCCO)Cc1cc2cc3c(cc2[nH]c1=O)OCO3 (stereo unspecified)	2%	16µM*	32µM*	u
C[C@H](CO)N1C[C@H](C)[C@H](CN(C)S(=O)(=O)c2cccc(F)c2)OCc2ccccc2-c2c(n(C)c3ccccc23)C1=O	x	16µM*	-8%	10µM*
OCC1(CCc2ccccc2)CCN(C/C=C/c2ccccc2)CC1	x	-23%	1%	-30%
COc1ccc(OC)c(N2Cc3ccccc3C2)c1	3%[56.1 µM]	u	-5%	u
CN1CCN(C(=O)CSc2nc(-c3cccs3)cc(-c3cccs3)c2C#N)CC1	4%	18µM*	-7%	u
CCCn1cnc2c(SCCc3ccccc3)nc(N)nc21	x	-23%	1%	-4%
CC(C)=CCN1CCN(Cc2nc(-c3ccc(F)cc3)cs2)CC1CCO (stereo unspecified)	1%	u	-2%	u
O=C(CSCc1ccc(F)cc1)N1CCOCC1	1%	-8%	-1%	17%
CC(=O)N1CCC2(CC1)CC(=O)c1cc(OCC(=O)NCc3ccc(C)cc3)ccc1O2	5%	-39%	28µM*	-18%
O=C(NC(Nc1nc2ccc([N+](=O)[O-])cc2s1)(C(F)(F)F)C(F)(F)F)c1ccccc1Cl	5%	0.18µM*	1%	0.33µM*
COc1ccc(C(=O)NCC2Cc3cc(F)cc(-c4cncnc4)c3O2)cc1 (stereo unspecified)	x	-30%	x	-13%
Cc1cc(Cl)ccc1OCC(=O)NNC(=O)c1cnccn1	7%	23µM*	x	10µM*
Cc1ccc(NC(=O)C2CCN(S(=O)(=O)c3c(C)noc3/C=C/c3ccco3)CC2)nc1	4%	18µM*	-7%	u

Assay outcomes as filed in PubChem BioAssay.
